The source of these data is PubChem BioAssay AID1486 (The Scripps Research Institute Molecular Screening Center, 2009).

By inhibition is commonly meant the relative decrease from the control value, in per cent.

About 2,400 (1.1%) of roughly 220,000 compounds were called active.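 The calls were made as follows: active = inhibition above a per-campaign cutoff, the mean inhibition of all tested compounds plus 3 SD (cut at about 27% in these data); inactive = the rest.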 Only a selection was taken, and actives are over-represented in it overall.

The nature of the test: growth loss in parental Ba/F3 cells – cell-based, murine pro-B, CellTiter-Glo luminescence, counter-screen for JAK2V617F inhibitor project (AID 1486).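 Also: 0% = DMSO wells and 100% = JAK Inhibitor I control wells.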 The settings on record: Ba/F3 parental viability, CellTiter-Glo ATP luminescence; at 5.6 µM; stronger effect = higher value.
Regarding `O=C(NNC(=O)C1C2CCC(C2)C1C(=O)O)c1ccc(Cl)cc1` (stereo not drawn), the inhibition was 2.39% (inactive).

Turning to `Cc1cc(N2CCOCC2)nc2ccc(NC(=S)N3CCN(Cc4ccccc4)CC3)cc12`, the inhibition was 5.21% (inactive).

`O=[N+]([O-])c1cccc(Nc2c3ccccc3nc3ccccc23)c1`: the inhibition is 2.06% (inactive).

As to `COc1ccc(Cl)cc1NC(=O)NC(C)C(C)(C)C` (stereo not drawn), the inhibition is 2.98% (inactive).

`Oc1c(C(c2ccccn2)N2CCOCC2)ccc2cccnc12` (stereo not drawn): the inhibition was 2.22% (inactive).

In the case of `Cc1ccc(-c2noc(CN3CCN(Cc4ccccc4)CC3)n2)cc1`, the inhibition is 3.84% (inactive).

As for `CCOC(=O)c1cc(-c2nnc(-c3cc(OC)c(OC)c(OC)c3)o2)c(C)nc1C`, the inhibition was 3.72% (inactive).

As to `CCCc1nnc(SCC(=O)N2C(C)CCCC2C)n1CC` (stereo not drawn), the inhibition was 2.43% (inactive).

With `Cc1ccc(/C=N/NC(=S)NC2CCCCC2)o1`, the inhibition was -7.43% (inactive).

For `O=C(c1cccnc1)N(c1cc2sc(=O)oc2c2ccccc12)S(=O)(=O)c1ccccc1`, the inhibition is 12.4% (inactive).

On to `Cc1cc(C)n(-c2nnc(C)n2NC(=O)c2cccc(Cl)c2)n1`, for which the inhibition was -0.31% (inactive).

For the compound `Cc1cc(OCCCC(=O)NCCN2C(=O)S/C(=C\c3cccnc3)C2=O)ccc1Cl`, the inhibition was 6.03% (inactive).

Turning to `CN1CCc2nc(SC(C(=O)O)c3ccccc3)c(C#N)c(-c3cccs3)c2C1` (stereo not drawn), the inhibition is -0.18% (inactive).

For the compound `CC(C)(C)c1nnc(NC(=O)C2c3ccccc3Oc3ccccc32)s1`, the inhibition is 0.88% (inactive).

For `O=C(NCc1ccccc1Cl)C1CCCO1` (stereo not drawn), the inhibition was 4.65% (inactive).

With `c1ccc(-n2ncc3c2ncn2c(C4CCCCC4)nnc32)cc1`, the inhibition is 97.5% (active).

Turning to `O=C1N/C(=C/c2cccn2-c2ccccc2)C(=O)N1c1cccc(Cl)c1`, the inhibition is 52.5% (active).

With `COCCCNC(=O)/C=C/c1ccc(OCc2c(F)cccc2Cl)cc1`, the inhibition was 2.28% (inactive).

With `COc1ccc(OC)c(Nc2nc(-c3ccc(O)c(O)c3)cs2)c1`, the inhibition is 7.93% (inactive).

`CCOC(=O)N1CCN(C(=O)C2CCN(Cc3ccc(OC)cc3OC)CC2)CC1`: the inhibition was 3.57% (inactive).

Consider `Cc1cc(C)c(NC(=O)CN2CCOCCOCCOCCOCC2)c(C)c1`, for which the inhibition is 2.62% (inactive).

Take `COC(=O)c1ccc(/C=N/N2C(C)CCCC2C)cc1` (stereo not drawn): the inhibition was -0.91% (inactive).

Regarding `COC(=O)C1NN=C(C(=O)c2ccc(Br)cc2)C1c1cccc(Br)c1` (stereo not drawn), the inhibition was 5.65% (inactive).

On to `CN(C)S(=O)(=O)c1ccc(C(=O)NCC(C)(C)N2CCOCC2)cc1`, for which the inhibition was 0.19% (inactive).

Consider `O=C1NC(c2ccc(-c3ccccc3[N+](=O)[O-])o2)C(C(=O)c2ccc(Cl)cc2)C(O)(C(F)(F)F)N1` (stereo not drawn), for which the inhibition was 6.99% (inactive).

As for `CCCCC(NC(=O)c1cccc(Br)c1)C(=O)O` (stereo not drawn), the inhibition is 0.6% (inactive).

Regarding `Cc1nc2ccc(C(=O)O)cc2[nH]1`, the inhibition is -0.24% (inactive).

Consider `CCCCCCn1c(CN2CCCCC2)nc2c1c(=O)n(C)c(=O)n2C`, for which the inhibition is 2.14% (inactive).

On to `O=C1CC(c2ccccc2)CC(O)=C1C=NCCN1CCOCC1` (stereo not drawn), for which the inhibition is 2.34% (inactive).

`COc1ccccc1C(=O)Nc1nc2nc(-c3ccccc3)cc(=O)n2[nH]1`: the inhibition was 2.81% (inactive).

On to `Cc1ccc(NC(=O)Cn2nc(C)c3ccccc3c2=O)c(C)c1`, for which the inhibition was 4.31% (inactive).

For `CC(=O)c1cc(-c2ccccc2)n(CCC(=O)NC2CCCCCC2)c1C`, the inhibition was 1.01% (inactive).

For the compound `O=C(c1ccc(Cl)cc1)N1N=C(c2ccccn2)CC1(O)C(F)(F)F` (stereo not drawn), the inhibition was 0.67% (inactive).

On to `Cc1csc(CN(C)C(=O)CC2C(=O)NCCN2CC(C)(C)C)n1` (stereo not drawn), for which the inhibition is 9.22% (inactive).

For the compound `Cc1ccc(N/N=C2\COC(C)(C)CC2=O)cc1`, the inhibition was -2.17% (inactive).

For the compound `CCOc1cc(C(=O)N2CCc3cc(OC)c(OC)cc3C2)ccc1OC(F)F`, the inhibition is 78.2% (active).

For the compound `CNC(=O)Nc1cc(C(C)(C)C)no1`, the inhibition is 54.8% (active).

As for `O=C(c1cncc(Br)c1)N1CCN(c2ccc([N+](=O)[O-])cc2)CC1`, the inhibition is 6.79% (inactive).

In the case of `CC12CCC(C(=O)N(NC(=O)c3ccccc3O)C1=O)C2(C)C` (stereo not drawn), the inhibition was 8.25% (inactive).

As to `COc1cc2c(cc1O)[C@H](Cc1ccc(Oc3cc(C[C@@H]4NCCc5cc(OC)c(O)cc54)ccc3O)cc1)NCC2`, the inhibition was 5.61% (inactive).

Take `CCCOn1c(-n2nc(C)cc2C)nc2ccccc2c1=O`: the inhibition was 34% (active).

Turning to `COc1cc(NS(=O)(=O)c2ccc(NC(C)=O)cc2)cc(OC)c1`, the inhibition is 6.53% (inactive).

On to `Cc1ccc(NC(=O)Nc2ccccc2)c(Br)c1`, for which the inhibition is 5.76% (inactive).

As to `Cc1cc(C)cc(OCC(=O)Nc2ccc(S(=O)(=O)Nc3ccccn3)cc2)c1`, the inhibition is -1.55% (inactive).

In the case of `CN(C)CCCNC(=O)/C=C/c1ccc(OCc2c(F)cccc2Cl)cc1`, the inhibition was 7.63% (inactive).

As to `COc1ccccc1N1CC(C(=O)Nc2ccc(S(=O)(=O)N3CCOCC3)cc2)CC1=O` (stereo not drawn), the inhibition is 2.78% (inactive).

As to `CCN1/C(=C/C(=S)Nc2ccccc2)Sc2ccccc21`, the inhibition was 0.08% (inactive).

`Cc1cc(O)ccc1NC1=CC(=O)CC(C)(C)C1`: the inhibition is 6.24% (inactive).

Regarding `COc1ccc(-c2cc(C(F)(F)F)nc(SCC(=O)Nc3ccc4c(c3)OCO4)n2)cc1OC`, the inhibition was 6.51% (inactive).

For the compound `CCc1[nH]nc(C(=O)N2CCCC(CNS(=O)(=O)c3cccs3)C2)c1C` (stereo not drawn), the inhibition is 6.5% (inactive).

Take `Cc1cc(C)c(C(N)=O)c(Cl)n1`: the inhibition is 1.66% (inactive).

On to `COC(=O)c1cccc(NS(C)(=O)=O)c1`, for which the inhibition is -2.38% (inactive).

Regarding `CC(C)(C)C(=O)OCc1nc(-c2ccc(O)c(O)c2)cs1`, the inhibition is 55.4% (active).

For the compound `COc1ccc(C(=O)C[n+]2ccc(N)c(C)c2C)cc1`, the inhibition is 74.6% (active).

Consider `COc1ccc(Cn2c(-c3ccc(Cl)cc3)c[n+]3ccccc23)cc1`, for which the inhibition was 76.4% (active).

Consider `Cc1nnc(N/N=C/c2ccccn2)[nH]c1=O`, for which the inhibition is 1.19% (inactive).

As for `Cc1ccc(-c2c[n+](CC(=O)Nc3ccccc3)c3n2CCC3)cc1`, the inhibition was 0.41% (inactive).

For the compound `O=C(CSc1nnc(-c2c[nH]c3ccccc23)n1-c1ccc(F)cc1)NCc1ccco1`, the inhibition is 93.5% (active).

Turning to `Cc1ccc(-c2cnc(NC(=O)CCC(=O)N(C)Cc3ccccc3)n2C)cc1`, the inhibition was 62.4% (active).

For the compound `Oc1ccc2ccccc2c1C=Nc1ccccc1`, the inhibition was 3.24% (inactive).

Take `O=C(NNC(=O)c1cnccc1C(F)(F)F)c1ccc(Cl)cc1`: the inhibition is -1.83% (inactive).

Take `O=C(O)CC1=C(Nc2ccccc2)C(=O)N(c2ccccc2)C1c1ccc(Cl)cc1` (stereo not drawn): the inhibition is 1.11% (inactive).

With `O=S(=O)(c1ccc(Br)cc1)n1ccc2ccccc21`, the inhibition was 36.7% (active).

`CC1(C)C=C2[C@H]3CC[C@@H]4[C@@]5(C)CCC(=O)C(C)(C)[C@@H]5CC[C@@]4(C)[C@]3(C)CC[C@@]2(C(=O)O)CC1`: the inhibition is 4.85% (inactive).

As for `COc1ccc(Cl)cc1NC(=O)C(C)N1CCc2ccccc21` (stereo not drawn), the inhibition is 4.67% (inactive).

In the case of `CN(C)C(=O)c1cccn(Cc2cccc(C(F)(F)F)c2)c1=O`, the inhibition was 1.53% (inactive).

With `CCCCNc1nc2c(c(=O)n(C)c(=O)n2C)n1Cc1cccc(OC)c1`, the inhibition was 48.4% (active).

Take `CCCNC(=O)OC[C@H]1O[C@H](CCO/N=C/[C@@H](NS(=O)(=O)c2ccc(C)cc2)[C@H](C)/C=C/CC(=O)OC)C=C[C@@H]1Oc1ccc(OC)cc1`: the inhibition is 1.98% (inactive).

`Nc1ccc(Oc2ccc(Cl)cc2)cc1`: the inhibition was 9.91% (inactive).

`CC1CCN(c2c(NCc3ccc(C(=O)NCc4ccccc4)cc3)c(=O)c2=O)CC1`: the inhibition was -0.24% (inactive).

Turning to `O=C(NC(Nc1nc2ccc([N+](=O)[O-])cc2s1)(C(F)(F)F)C(F)(F)F)c1ccccc1`, the inhibition is 53.4% (active).

For `CC(C)OCCCNc1ncnc2c1[nH]c1ccc(F)cc12`, the inhibition is 69.9% (active).

For `Cc1ccccc1-c1nc(C#N)c(NCc2ccco2)o1`, the inhibition is 11.3% (inactive).

For the compound `COc1ccc(NC(=O)Nc2ccc3nc(C)c(C)nc3c2)cc1`, the inhibition was 1.19% (inactive).

Turning to `COc1ccc(F)cc1S(=O)(=O)Nc1ccc2c(c1)OCO2`, the inhibition is 3.23% (inactive).

With `Cc1csc(NC(=O)NC2(C(F)(F)F)Oc3ccccc3O2)n1`, the inhibition was 13.6% (inactive).

Consider `CN(C)c1ccc(/C=N/N(Cc2ccccc2)c2ccccc2)cc1`, for which the inhibition was 8.22% (inactive).

For `CC1(C)CC(=O)C=C(N2CCCC2)C1`, the inhibition is -2.25% (inactive).

`CN(Cc1cccnc1)C(=O)c1cc(COc2ccc3ncccc3c2)on1`: the inhibition was 84.6% (active).

As to `COc1cccc(C(O)Cc2nc3ccccc3n2C)c1OC` (stereo not drawn), the inhibition is 0.12% (inactive).

As for `CS(=O)(=O)N1CCN(C(=O)Cc2ccccc2)CC1`, the inhibition was -0.7% (inactive).

In the case of `COC(=O)C1=C(N)Oc2c(oc(CO)cc2=O)C1c1c(F)cccc1Cl` (stereo not drawn), the inhibition was 1.36% (inactive).

For `O=c1oc2ccccc2cc1-c1csc(Nc2ccc(O)cc2)n1`, the inhibition was 37.3% (active).

In the case of `CCCOc1ccccc1C1CC(=O)Nc2cc3c(cc21)OCO3` (stereo not drawn), the inhibition is 71.8% (active).

Take `Cc1ccnc(NC(=O)c2ccc(NC(=O)c3ccco3)cc2)c1`: the inhibition is -0.11% (inactive).

With `COc1cc2c(cc1OC)CN(C(=O)c1cc(=O)c3ccccc3o1)CC2`, the inhibition is 24.8% (inactive).

With `COc1ccc(C(=O)Nc2ccc(F)cc2F)cc1`, the inhibition was -0.96% (inactive).

For `Cc1cccc(NC(=O)COc2ccc(Br)cc2C)n1`, the inhibition was 6.66% (inactive).

As to `Cc1cccc(Cn2cnc3c(N)c(C)c(C)cc32)c1`, the inhibition is 32.6% (active).

`C/C(CC(=O)NC(C)c1ccccc1)=N\NC(N)=S` (stereo not drawn): the inhibition is -3.5% (inactive).

On to `COc1ccccc1-c1c(C#N)c(N)nc2c1CCC2`, for which the inhibition was 0.32% (inactive).

For `Cn1c(-c2ccccc2)c[n+]2c1CCCCC2`, the inhibition is 3.67% (inactive).

With `CN(CC(=O)NC1CCCC1)S(=O)(=O)c1cnc[nH]1`, the inhibition is -0.47% (inactive).

In the case of `O=C1CCCN1CCCNc1ncnc2c1[nH]c1ccccc12`, the inhibition was 2.08% (inactive).

`COc1ccc(-c2cc(C(F)(F)F)nc(S(C)(=O)=O)n2)cc1OC`: the inhibition was 32.3% (active).

As to `Cc1ccc(C)c(NC(=O)c2ccc(OC(=O)c3ccco3)cc2)c1`, the inhibition is 5.55% (inactive).

For `Cc1ccc(-c2nn(-c3cccc(F)c3)cc2CNCCc2ccncc2)o1`, the inhibition was 43% (active).

In the case of `O=c1oc(-c2ccccc2NS(=O)(=O)c2ccc(Cl)cc2)nc2ccccc12`, the inhibition is 2.45% (inactive).
